# The supplement of paper PMC11417369
# Whole data set: some 25,000 sequences, median “ln(normalized median fluorescence intensity)” near 9.7, cut for the highest 2% near 11. For the sample, the highest values were picked, then their nearest neighbours and some sequences at random.
# Tested on: PfAP2-HC AP2 domain (GST-tagged)
# Experiment: gcPBM binding intensity (ln(normalized median fluorescence intensity)); higher = stronger DNA binding
# In short: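 Using an Agilent 4 × 180k array, primer-extended double-stranded 36-bp intergenic genomic probes and negative controls were exposed for 1 h to GST-fused P. falciparum DNA-binding domains expressed in E. coli. Binding was carried out in 1× PBS with 1% milk, 0.2 mg/ml BSA, 0.5% salmon testes DNA and 0.03% Triton X-100, and protein was detected with Alexa488 anti-GST antibody and a 488 nm scan. Binding intensity is the highest Masliner-normalised natural-log median intensity across replicate spots of either probe orientation.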
row,Sequence,gcPBM binding intensity (ln)
1,AAATTCCACCAACACACACACATATAAATAAATAAA [CACACA_site1233],11
2,TAATTTTTATTCAGTTCACACACGCTTTAATATTAT [CACACA_site9147],9.94
3,GCATACATCAAGCACACACACACACGCACACGCACA [CACACA_site6311],11.3
4,ATATATATATAATAAACACACACATATACATATATG [CACACA_site9145],10.5
5,AAAGAAAGAAAACACACACACATATATATATATCAA [CACACA_site3743],10.9
6,TATTTAACACCTTATACACACTTTCTTCCTTTTTTA [CACACA_site4590],10.1
7,ATTAAATCCGCACGCACACACACATATTAATAAAAA [CACACA_site3992],11.1
8,CACATACATATATACACACACAAAATAATAAAATAA [CACACA_site2308],10.4
9,CCATTTACATTGTGAAGTACTAAAAAAAAATGTAGA [XGTACX_site7882],9.48
10,ATATATTGATATATGTGTACATAGCTTATTTCATTT [XGTACX_site1800],9.74
11,CAAAAGGATAGGCACACACACACACCCATATATATA [CACACA_site2199],11.1
12,TGCAACAAAATAAACACACACACACCCCCACAAAAA [CACACA_site3388],10.6
13,AAAAAAAAAAAACATACACACACATATATATATATA [CACACA_site8452],10.7
14,ATACACAAAATTATTAAATCAATAAATATATGGTTT [CACACA_negctrl_site353],9.57
15,TTTTTTAATATTTATACATGCATGCCGATTACTATA [TGCATGCA_site26],9.87
16,ATGCACTCATTGTGCACACGCATATTACGAAAAGAA [CACACA_site2638],9.86
17,CATATATAAAAAAACACACACATATTTATATTTATA [CACACA_site6682],10.3
18,TTATGTTGTAAATACACACATACATATACATACACA [CACACA_site733],9.91
19,AATATTTTGAACAACAGTACTCTTTCTTTCTTTCTT [XGTACX_site7212],9.51
20,AATACATATAAAAGTACACACACACCCATATATATA [CACACA_site8220],10.5
21,ATATCTTATGTTATCACACACACACGCACAAAACAG [CACACA_site6800],10.3

row,Sequence,gcPBM binding intensity (ln)
1,GTAAAATTAAAAATAACACACAAAAAAAAAAAAAAA [CACACA_site800],9.85
2,AATGTTTAATATAACGCATGCCTTAATATAGAATGC [TGCATGCA_site463],9.59
3,CATACATACAAACACACACACATATATATACATACA [CACACA_site852],11.4
4,CATATATACACATACACACACACACGGACACGCACA [CACACA_site6910],10.5
5,AAGAATACACCACGCACACACACTTGAGAAAAAATA [CACACA_site3828],11.2
6,ATCACATAAAATATGAATATATATTTTATATATATA [CACACA_negctrl_site340],9.53
7,AATATAAGCAAATACACACACACATATATATATATA [CACACA_site3805],10.7
8,TGTATTAATAAAAATACACACATCATATTATATAAA [CACACA_site3534],9.73
9,ATATAAAGAAATTAATTTTTCAACAATAAAAATATA [CACACA_negctrl_site1262],9.35
10,ACACGCACATATATATAAATATATATATATATAAAT [CACACA_negctrl_site1781],10.1
11,ATATATATATTCCACACACACACAAAAAAAAAAAAA [CACACA_site3648],10.6
12,AAAAAAAAAAAAAAAACACACATACACCCAGACACA [CACACA_site5807],11.3
13,ATATAAATAATATAAATACACACTAAAAAAAATATA [CACACA_site542],9.84
14,TATGTGCCAAGACACACACACATATTTATATTTATA [CACACA_site6360],10.2
15,AATGATCATATATACACACACACAAAAAAAAAAAAA [CACACA_site4009],11.2
16,TATATATATAAATACACACACACACCCCAAAGCGTA [CACACA_site4211],10.6
17,TATACGCAGAAACACACACACATACACCCACATACA [CACACA_site1723],10.6
18,CAACAAAATAAACACACACACACAAACACAAAAAAA [CACACA_site5806],11.4
19,TATATTATCAAAATGGTGCAATAATTTCTATATTAT [GTGCAC_site9772],9.49
20,AAATAACACATATATACACACATATAAATATAATAT [CACACA_site2692],10.3
21,TTCATATATTTTAAAGCATGCATTCATCTTATAGTT [TGCATGCA_site800],9.71

row,Sequence,gcPBM binding intensity (ln)
1,TTTTCTAAATATTATAGTACTCTTAATAATATTAAC [XGTACX_site4222],9.34
2,AAAAGAGAAATGGGCACACACACACCCATTATATAT [CACACA_site1530],10.2
3,GTATTATATTTTAATACACACCCAAATATTAAAAAG [CACACA_site8968],9.77
4,CATACACCCAGACACACACACATATATATATATATA [CACACA_site634],10.4
5,AAAATACACCAACACACACACATATATATATATATT [CACACA_site4149],10.3
6,CAAAATTAATAAGTCACACACACATATATAATATAT [CACACA_site798],11
7,CATATATAATAATATTGTACATATATAATAATAATA [XGTACX_site3338],9.69
8,TACATACATACATACACACACACATATATATACATA [CACACA_site853],11
9,TAAGAAATAAATAGTACACACATAGACACCCACCCA [CACACA_site8429],11.3
10,AATGTACACGCACCCACACACAAACAAATATAAATA [CACACA_site7319],11.6
11,ATTATAATATTGTTATGTACATAAAAATTATTGAAT [XGTACX_site4476],9.82
12,TCATTTTATTTTTTCACACACACATCTATATTTATA [CACACA_site7547],10.2
13,TAGAATAATCCTTACACACACACACCCACGAATAAA [CACACA_site483],10.5
14,TGAACATACATCAAAAGTACAAACTCGCATGTTATA [XGTACX_site3320],9.67
15,GAAAAGTATAAAAAACGTACAAGTTTTATTTTCACA [XGTACX_site4604],9.58
16,AAGGTGGAAACAATTACACACACACTAATAAAAAAA [CACACA_site9051],10.8
17,ATTAATTATATATATACACACACATACACCCAAATA [CACACA_site9126],10.3
18,TAATAAAACATATATACACACATTATAAATACATAT [CACACA_site5014],10
19,TACATAAATTAAAACACACACACACTAATAAAAAAA [CACACA_site8712],11.3
